Spn MK inh: blocks S. pneumoniae mevalonate kinase; purified MK, PK/LDH-coupled NADH absorbance 340 nm; inhibition, % at 10 µM; actives 0.48% (n = 65,000);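 active means ranked among the strongest by inhibition in the single 10 µM screen, a fixed top-ranked set picked for dose follow-up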
Spn PMK inh: inhibitors of Streptococcus pneumoniae phosphomevalonate kinase. purified PMK, PK/LDH-coupled NADH absorbance 340 nm. inhibition, % at 10 µM. actives 0.49% (n = 65,000). AID 539;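 active means top-ranked compounds by inhibition in the single 10 µM screen, taking a fixed number of the strongest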
Autofluor 339: intrinsic fluorescence of library compounds, ex339/em460 – biochemical, MLSMR library, data from DPM-DC assay, artefact control, profiling panel; compound autofluorescence, ex339/em460 nm, NADH buffer; active compounds read high; 1 = no-compound wells, NADH background; fluorescence fold increase at 10 µM; actives 5.5% (n = 65,000);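 active means at 10 µM, mean starting fluorescence two-fold or more over control wells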;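 further: signal is the first read of a kinetic run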
NADH coupling: inhibitors of enzymes used to reach an NAD/NADH endpoint. coupled PK/LDH NADH assays, four targets. IC50, µM (top dose mostly 10 µM). actives 0.02% (n = 65,000);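 active means single-dose screening hits from any of four coupled enzyme assays that gave an IC50 when retested across doses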;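 further: the DPM-DC format reads NADH fluorescence rather than 340 nm absorbance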
Spn DPM-DC inh: blocks S. pneumoniae diphosphomevalonate decarboxylase | purified DPM-DC, PK/LDH coupled NADH fluorescence | calls only at 10 µM | actives 0.49% (n = 65,000) | AID 556;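 active means the 320 compounds with the highest percent inhibition in the single-dose primary screen, excluding strongly autofluorescent ones, cut at about 32% in these data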;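 further: kinetic rate of NADH fluorescence loss reporting ADP formed by the decarboxylase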
Abs 340nm: compounds absorbing at 340 nm | compound absorbance at 340 nm, fold over control | fold change at 10 µM | 65,000 tested, under 10 active;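 active means at 10 µM dose, initial 340 nm absorbance at least 2 fold that of control wells; inactive means change under 2 fold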;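 further: initial absorbance extrapolated from kinetic A340 decline of NADH oxidation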
Hits are given with their value. In the library only some 6.8% were active in any assay of this set; here they are far more common.

For CCOC(=O)c1c(NC(=O)CSc2ncn[nH]2)sc(C)c1C the results were Spn MK inh inactive, Spn PMK inh inactive, Autofluor 339 inactive, NADH coupling inactive, Spn DPM-DC inh inactive and Abs 340nm inactive.
O=C(O)c1ccc2cccc(Cl)c2c1O was read as Spn MK inh inactive, Spn PMK inh inactive, Autofluor 339 2.54, NADH coupling inactive, Spn DPM-DC inh inactive and Abs 340nm inactive.
N#Cc1sc2nc3c(c(-c4ccco4)c2c1N)CCCC3 was read as Spn MK inh inactive, Spn PMK inh inactive, Autofluor 339 inactive, NADH coupling inactive, Spn DPM-DC inh inactive and Abs 340nm inactive.
Screening Cn1c2ccccc2c2c(C(=O)N3CCN(c4ccccn4)CC3)cn(C3CCCC3)c(=O)c21 returned Spn MK inh inactive, Spn PMK inh inactive, Autofluor 339 inactive, NADH coupling inactive, Spn DPM-DC inh inactive and Abs 340nm inactive.
Screening O=c1cc(C(F)F)oc2c1ccc1ccccc12 returned Spn MK inh inactive, Spn PMK inh inactive, Autofluor 339 2.5, NADH coupling inactive and Abs 340nm inactive.
CCC(=O)Nc1c(C#N)c2nc3ccccc3nc2n1-c1ccc(C)cc1 was read as Spn MK inh inactive, Spn PMK inh inactive, Autofluor 339 3.7, NADH coupling inactive and Abs 340nm inactive.
For COc1cc(S(=O)(=O)N2CCN(C)CC2)ccc1Cl the results were Spn MK inh inactive, Spn PMK inh inactive, Autofluor 339 inactive, NADH coupling inactive, Spn DPM-DC inh inactive and Abs 340nm inactive.
COC(=O)c1ccc(Oc2c(C)oc3c(CN4CCN(C)CC4)c(O)ccc3c2=O)cc1 was read as Spn MK inh inactive, Spn PMK inh inactive, Autofluor 339 3.8, NADH coupling inactive and Abs 340nm inactive.
`COC(=O)CSc1ccc2c(N)c(C(=O)OC)sc2c1` gave Spn MK inh inactive, Spn PMK inh inactive, Autofluor 339 2.52, NADH coupling inactive, Spn DPM-DC inh inactive and Abs 340nm inactive.
Screening Cc1cc(C)n2c(Br)c(CSc3nc4ccccc4o3)nc2n1 returned Spn MK inh inactive, Spn PMK inh inactive, Autofluor 339 2.63, NADH coupling inactive, Spn DPM-DC inh inactive and Abs 340nm inactive.
`N#Cc1nc(COc2ccccc2Cl)oc1NCc1ccc(F)cc1` gave Spn MK inh inactive, Spn PMK inh inactive, Autofluor 339 inactive, NADH coupling inactive, Spn DPM-DC inh inactive and Abs 340nm inactive.
Screening CCOC(=O)c1ccc(NC(=O)c2c(O)c3ccccc3n(C)c2=O)cc1 returned Spn MK inh inactive, Spn PMK inh inactive, Autofluor 339 inactive, NADH coupling inactive, Spn DPM-DC inh inactive and Abs 340nm inactive.
CCOC(=O)c1c(NC(=O)c2ccco2)sc(C(=O)N2CCCC2)c1C was read as Spn MK inh inactive, Spn PMK inh inactive, Autofluor 339 inactive, NADH coupling inactive, Spn DPM-DC inh inactive and Abs 340nm inactive.
For O=C(Nc1cccc(-c2cn3cccnc3n2)c1)c1ccco1 the results were Spn MK inh inactive, Spn PMK inh inactive, Autofluor 339 5.4, NADH coupling inactive and Abs 340nm inactive.
Screening c1ccc(-c2noc(-c3ccco3)n2)nc1 returned Spn MK inh inactive, Spn PMK inh inactive, Autofluor 339 inactive, NADH coupling inactive, Spn DPM-DC inh inactive and Abs 340nm inactive.
CCCCOC(=O)c1ccc(NC(=O)c2cnc3n(c2=O)CCS3)cc1 was read as Spn MK inh inactive, Spn PMK inh inactive, Autofluor 339 2, NADH coupling inactive, Spn DPM-DC inh inactive and Abs 340nm inactive.
Screening CC(C)(C)c1ccc(-c2nc(C#N)c(NCc3ccncc3)o2)cc1 returned Spn MK inh inactive, Spn PMK inh inactive, Autofluor 339 inactive, NADH coupling inactive, Spn DPM-DC inh inactive and Abs 340nm inactive.
Screening O=C(CN(Cc1cccs1)C(=O)CNS(=O)(=O)c1ccccc1)NCc1ccco1 returned Spn MK inh inactive, Spn PMK inh inactive, Autofluor 339 inactive, NADH coupling inactive, Spn DPM-DC inh inactive and Abs 340nm inactive.
Cn1nc(-c2ccc(Cl)cc2)c2cc(C(=O)NCCN3CCOCC3)sc21 was read as Spn MK inh inactive, Spn PMK inh inactive, Autofluor 339 2.1, NADH coupling inactive and Abs 340nm inactive.
